In all, about 2,400 compounds went through this assay and about 2,400 (100%) were called active.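 How the source made its calls: active means ratio percent of control, averaged over triplicates, above buffer control mean plus 5 SD (cut at about 64% in these data); inactive means the rest.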 The set was probably picked from earlier hits. These entries were drawn from the full list.
Target: Potassium channel subfamily K member 3 (Homo sapiens) (UniProt O14649)
Experiment: retest of human KCNK3 channel inhibitors, confirmation, CHO cells, FluxOR thallium flux, triplicate (AID 651638);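 further: ratio is the fluorescence rise from min to max over baseline after thallium stimulus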
Conditions: FluxOR fluorescence, at 10 µM, stronger effect = higher value, 0% buffer, 100% carvedilol maximal block

Chain of Potassium channel subfamily K member 3 (Homo sapiens) (O14649 whole entry, looked up): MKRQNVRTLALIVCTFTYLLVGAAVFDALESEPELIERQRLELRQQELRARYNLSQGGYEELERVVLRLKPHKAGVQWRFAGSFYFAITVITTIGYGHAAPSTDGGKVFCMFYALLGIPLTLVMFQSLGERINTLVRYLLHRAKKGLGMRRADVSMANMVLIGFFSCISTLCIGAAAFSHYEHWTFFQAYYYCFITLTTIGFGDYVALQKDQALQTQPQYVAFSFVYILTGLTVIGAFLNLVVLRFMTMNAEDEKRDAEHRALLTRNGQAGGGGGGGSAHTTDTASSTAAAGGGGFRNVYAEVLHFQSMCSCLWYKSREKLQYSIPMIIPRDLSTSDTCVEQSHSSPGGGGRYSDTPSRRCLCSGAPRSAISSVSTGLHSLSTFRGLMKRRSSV

Structure (SMILES) | ratio percent of control
Cc1cccc(-c2nc3ccc(C(=O)NCCN4CCN(C)CC4)cc3nc2-c2cccc(C)c2)c1 | 106% (active)
FC(F)(F)c1cc(-c2ccco2)nc(NCc2ccc(Cl)cc2)n1 | 126% (active)
O=C(CSc1nc(Nc2ccccc2)nc(N2CCOCC2)n1)Nc1cc(Cl)ccc1O | 127% (active)
CS/C(=C\C(=O)c1ccco1)Nc1ccccc1Cl | 95% (active)
COc1cc(/C=C(\C#N)c2nc3ccccc3[nH]2)ccc1O | 125% (active)
O=C(Nc1cccc(Cl)c1)Nc1ccccc1NS(=O)(=O)c1cccs1 | 138% (active)
Cc1ccc(S(=O)(=O)NCc2cn3ccsc3n2)c(C)c1 | 64% (active)
Clc1cccc(-c2nc(NCC3CCCO3)c3ccccc3n2)c1 (stereo not drawn) | 130% (active)
CCCCC(=O)Nc1ccccc1N1CCN(c2ccc(F)cc2)CC1 | 102% (active)
CC[n+]1cc(C)ccc1/C=C/c1ccc(N(C)C)cc1 | 143% (active)
C=CCSc1nnc(N2C(=O)C(O)=C(C(=O)c3ccco3)C2c2ccc(F)cc2)s1 (stereo not drawn) | 92% (active)
COc1ccc(Nc2ncnc3sc(-c4ccccc4)cc23)c(OC)c1 | 112% (active)
COCCNc1cc(-c2ccccc2)nc2cc(-c3cccc(F)c3)nn12 | 130% (active)
CCc1ccc2nc3sc(C(=O)Nc4nnc(CC)s4)c(N)c3cc2c1 | 116% (active)
COc1ccc(C(C)=O)cc1COc1ccc(Cl)c(C)c1 | 117% (active)
Cc1cc(C)c(S(=O)(=O)c2ccccc2)c(OC(=O)c2c(F)cccc2Cl)n1 | 78% (active)
N#Cc1ccc(S(=O)(=O)NCC(=O)OCC(=O)NCCc2ccccc2)cc1 | 63% (active)
CSc1cccc(NC(=S)N(C(C)C)C(C)c2ccccn2)c1 (stereo not drawn) | 98.3% (active)
Cc1ccc(NC(=O)c2cc([N+](=O)[O-])ccc2Cl)c(O)c1 | 119% (active)
Oc1ccc(/C=N/Nc2nc(-c3ccccc3F)nc3ccccc23)c(O)c1 | 93.3% (active)
COC(=O)c1cc(NC2c3ccccc3C(=O)N2c2ccc(Cl)cn2)cc(C(=O)OC)c1 (stereo not drawn) | 115% (active)

Structure (SMILES) | ratio percent of control
CSCc1cc(N(C)C)nc(SCc2ccc(Cl)cc2Cl)n1 | 115% (active)
COc1ccc([N+](=O)[O-])cc1-c1nc2ccccc2nc1-c1ccccc1 | 127% (active)
FC(F)(F)c1cccc(NC(=S)Nc2cccc(Cl)c2)c1 | 127% (active)
COc1ccc(CN(C)C(=O)c2cc(-c3ccc(C)cc3C)nc3ccccc23)c(OC)c1OC | 129% (active)
Cc1cc(OCCCCOc2ccc(C#N)cc2)ccc1[N+](=O)[O-] | 119% (active)
COc1cccc(COc2ccc(N(C)S(=O)(=O)c3ccccc3)cc2)c1 | 132% (active)
CC(C)c1ccccc1OCC(O)CN(CC(O)COc1cccc2ccccc12)C(C)C (stereo not drawn) | 119% (active)
CCc1cc(C(c2ccccc2OC)N2CCOCC2)c(NC(=O)c2ccccc2)s1 (stereo not drawn) | 102% (active)
Cc1cccc2cc(CN(Cc3nnnn3Cc3ccccc3)C3CCCC3)c(=O)[nH]c12 | 115% (active)
CC(=O)N(C1=C(Cl)C(=O)c2ccccc2C1=O)c1ccc(C(=O)O)cc1 | 136% (active)
COc1ccc(-c2nc(CCNC(=O)c3ccc(Br)o3)cs2)cc1 | 84.7% (active)
O=C(Nc1ccccc1N1CCCC1)c1ccc2ccccc2c1 | 134% (active)
COC(=O)C1=C(C)N(C(C)c2ccccc2)C(=O)/C1=C\c1ccco1 (stereo not drawn) | 105% (active)
CCCCCCCCCCOC(=O)Cn1c(COc2cccc(OC)c2)[n+](C)c2ccccc21 | 119% (active)
N#Cc1cccc(NC(=O)COC(=O)c2ccccc2C(=O)c2ccc(Cl)c([N+](=O)[O-])c2)c1 | 135% (active)
O=C(Nc1cccc(S(=O)(=O)Nc2ccc(Cl)cc2)c1)c1ccc2c(c1)OCCO2 | 105% (active)
CCN(CC)CCN(C(=O)c1cc(Cl)sc1Cl)c1nc2cc3c(cc2s1)OCO3 | 121% (active)
C=CCN(C(=O)c1cc(C)cc(C)c1)C1(C(=O)Nc2ccccc2)CCN(C(C)C)CC1 | 93% (active)
Cc1cc(NC(=O)Nc2ccc(Cl)cc2)n(-c2ccccc2)n1 | 100% (active)
O=C1c2ccccc2C2=Nc3ccccc3SC(c3ccccc3F)C12 (stereo not drawn) | 128% (active)
COc1ccccc1C(c1nnnn1C(C)(C)C)N1CCN(Cc2ccccc2)CC1 (stereo not drawn) | 109% (active)

Structure (SMILES) | ratio percent of control
c1ccc(C(c2ccccc2)N2CCN(Cc3nnnn3C3CCCCC3)CC2)cc1 | 118% (active)
O=C(CC1NCCc2ccccc21)Nc1cccc(Cl)c1 (stereo not drawn) | 115% (active)
Cc1nc(N2CCN(c3ccccn3)CC2)c2c(C)c(C(=O)Nc3ccc(F)cc3)sc2n1 | 125% (active)
COc1cccc(CNc2nc(C(F)(F)F)nc3ccccc23)c1 | 125% (active)
O=C(NCCc1c[nH]c2ccccc12)c1cccc(Br)c1 | 118% (active)
COc1cc(Cl)c(S(=O)(=O)N2CCN(Cc3ccc4c(c3)OCO4)CC2)cc1Cl | 107% (active)
O=C(Oc1ccc(Br)cc1C(=S)N1CCOCC1)c1cccc([N+](=O)[O-])c1 | 103% (active)
COc1cccc(/C=N/Nc2cc(C)nc(-c3ccccc3O)n2)c1O | 134% (active)
COc1ccc2c(c1)C(c1cccs1)=NNC(c1cccnc1)=N2 | 73.3% (active)
Cc1ccc(NC(=O)COC(=O)CNC(=O)c2ccc(Cl)cc2Cl)cc1S(=O)(=O)N1CCOCC1 | 89% (active)
CC(C)c1cc(C(=O)N/N=C/c2ccoc2)c(O)c(C(C)C)c1 | 123% (active)
COc1ccc(S(=O)(=O)NCCCCOc2ccc(Cl)cc2)cc1 | 123% (active)
CSc1nnc2c(n1)OC(c1ccsc1)N(C(C)=O)c1ccccc1-2 (stereo not drawn) | 106% (active)
O=C(N/N=C/c1sc(N2CCCCC2)nc1-c1cccs1)c1cccnc1 | 123% (active)
CN1CCc2ccccc2C1Cc1ccccc1NC(=O)c1sc2ccccc2c1Cl (stereo not drawn) | 114% (active)
Cc1nc(N2CCN(c3ccccn3)CC2)c2c(C)c(C(=O)Nc3ccc(F)c(Cl)c3)sc2n1 | 129% (active)
COc1ccccc1NC(=O)CSc1nc2sc(C)c(C)c2c(=O)n1Cc1ccco1 | 108% (active)
CC(NCc1cccs1)C(=O)Nc1cc(Cl)cc(Cl)c1 (stereo not drawn) | 96.3% (active)
CCOc1ccc(C2c3[nH]c4ccccc4c3CCN2Cc2cccn2-c2ncccn2)cc1 (stereo not drawn) | 117% (active)
COc1ccc(C2Nc3ccccc3C(=O)N2Cc2ccccc2)cc1Cn1nnc2ccccc21 (stereo not drawn) | 110% (active)
C=CCc1cc(S(=O)(=O)c2ccc(O)c(CC=C)c2)ccc1O | 106% (active)

Reference: PubChem BioAssay AID651638 (Johns Hopkins Ion Channel Center, 2012)
